Records with an inconclusive call do not appear. Active and inactive are the calls of the source. Rule for the calls: active = hit-call score of the fitted dose curve at least 0.9, where 1 is the maximum; inconclusive = response in the unintended direction; inactive = score below 0.9.

For the experiment, the system named is rat Monoamine Oxidase, MAO-A, Peripheral (MAOAP), gene 29253. The experiment is described as follows: NVS_ENZ_rMAOAP: NovaScreen (NVS) Enzymatic Assay for rat Monoamine Oxidase, MAO-A, Peripheral (MAOAP) (AID 2283237). The method, then: NVS_ENZ_rMAOAP is a biochemical, single-readout assay that uses extracted gene-proteins from Rat liver mitochondrial membranes in a tissue-based cell-free assay. Measurements were taken 1.17 hours after chemical dosing in a 96-well plate.NVS_ENZ_rMAOAP is one of one assay component(s) measured or calculated from the NVS_ENZ_rMAOAP assay. It is designed to make measurements of enzyme activity, a form of enzyme reporter, as detected with scintillation counting signals by Lysate-based radiodetection technology.Data from the assay component NVS_ENZ_rMAOAP was analyzed into 1 assay endpoint. This assay endpoint, NVS_ENZ_rMAOAP, was analyzed in the positive analysis fitting direction relative to DMSO as the negative control and baseline of activity. Using a type of enzyme reporter, loss-of-signal activity can be used to understand changes in the enzymatic activity as they relate to the gene Maoa. Furthermore, this assay endpoint can be referred to as a primary readout, because this assay has produced multiple assay endpoints where this one serves a enzymatic activity function. To generalize the intended target to other relatable targets, this assay endpoint is annotated to the oxidoreductase intended target family, where the subfamily is monoamine oxidase.
Binding assays used specific radioligands (tritiated, iodinated) with non-radioactive competitive displacement ligands in agonist or antagonist protocols (as indicated) and various reference compounds and inhibitors to titrate specific binding to receptors and transporters. Most enzyme assays (CYPs, kinases, phosphatases, proteases, HDACs) used recombinant protein and specific substrates (fluorescence mostly, some colorimetric and radioactive) and inhibitors, followed by a biochemical separation of substrate and product. All assays for the biochemical HTS were initially run in duplicate at a single concentration (10 uM for CYP450 assays and 25 uM for all others). […] Each assay was run with positive and negative controls, and concurrent controls on every plate. The follow-up (secondary) screen tested active chemical-pairs in concentration series, as well as a few additional assays not tested in the primary screen, some selected negative inactives, and several cases re-run in the concentration series for confirmatory purposes.
One may read the AC50 as the concentration giving half of the maximal activity seen. Regarding `Oc1cc2ccccc2c2ccccc12`, the AC50 was 3 µM (active).

Take `N=C(N)c1ccc(OCCCCCOc2ccc(C(=N)N)cc2)cc1`: the AC50 was 0.504 µM (active). Regarding `c1ccc2[nH]c(-c3cscn3)nc2c1`, the result was inactive.

Regarding `CC(C)C(=O)Nc1ccc([N+](=O)[O-])c(C(F)(F)F)c1`, the concentration at half-maximal activity (AC50) is 10.4 µM (active).

`CCOC(=O)COc1cc(-n2ncc(C(F)(F)F)c(C)c2=O)c(F)cc1Cl`: the compound was classed as inactive. For the compound `N#CSCSc1nc2ccccc2s1`, the AC50 is 25 µM (active). Turning to `O=Cc1ccccc1C=O`, the outcome was inactive.

For `O=c1c(O)c(-c2ccc(O)c(O)c2)oc2cc(O)cc(O)c12`, the AC50 was 17.2 µM (active).

Regarding `CN(C)c1ccc(N=NS(=O)(=O)O)cc1`, the concentration at half-maximal activity (AC50) is 21.1 µM (active). For the compound `Nc1cccc(N)c1`, the outcome was inactive.

Take `Nc1cccc2c(N)cccc12`: the concentration at half-maximal activity (AC50) is 25 µM (active). With `CCc1cc(SCc2sc(-c3ccc(C(F)(F)F)cc3)nc2CN2CCN(c3ccc(OC)cc3)CC2)ccc1OCC(=O)O`, the AC50 was 25 µM (active). For `CC[C@H](C)C(=O)O[C@H]1C[C@H](O)C=C2C=C[C@H](C)[C@H](CC[C@@H](O)C[C@@H](O)CC(=O)O)[C@H]21`, the compound was called inactive. The same measure, in the same setting: the entry for `Cc1cc(SC2=C(O)C[C@@](CCc3ccc(N)cc3)(C(C)C)OC2=O)c(C(C)(C)C)cc1CO` is “inactive”. For `CCCCCCCC=O`, the compound was called inactive. Consider `CCCOc1sc(C(=O)N2CCC(c3cc(CN)ccc3F)CC2)c(C)c1Br`, for which the concentration at half-maximal activity (AC50) is 2.6 µM (active). On to `CCn1nc(C)c2c1C(=O)NCC(c1ccc(O)cc1)=N2`, for which the half-maximal activity concentration (AC50) is 5.25 µM (active).

For `CCCCC(CC)C(=O)OCCOCCOCCOC(=O)C(CC)CCCC` (stereo not given), the compound was called inactive. The same measure, in the same setting: the entry for `NCC1(Cc2noc(=O)[nH]2)CCCCC1` is “inactive”.

With `Oc1ccc2c(c1)-c1ccccc1C2`, the AC50 is 4.45 µM (active). Still for that read-out and setting: the figure for `Nc1nc(N)c2nc(CNc3ccc(C(=O)N[C@@H](CCC(=O)O)C(=O)O)cc3)cnc2n1` is 38.7 µM (active). Regarding `Fc1ccccc1[C@@H](F)COC1CCC(Nc2ncnc3[nH]ncc23)CC1` (stereo not given in full), the call was inactive. Consider `Clc1cc(Cl)c2c(c1)N=C1CCCCCN1C2`, for which the AC50 was 4.96 µM (active). The same measure, in the same setting: the result for `CN1CCN(Cc2cc(-c3ccc4[nH]c(=O)oc4c3)co2)[C@@H](c2ccc(F)cc2)C1` reads 18.2 µM (active). Still for that read-out and setting: the result for `O=NO` reads 33.9 µM (active); that for `COCCOCCOC`, 39.7 µM (active). In the case of `Cc1cc(CCN2CCN(c3nsc4ccccc34)CC2)cc2c1NC(=O)CC2(C)C`, the outcome was inactive.

Consider `CN(C[C@@H](CC[N+]12CCC(C3CCCCC3)(CC1)CC2)c1ccc(Cl)c(Cl)c1)C(=O)c1cc(C(F)(F)F)cc(C(F)(F)F)c1`, for which the concentration at half-maximal activity (AC50) is 36.8 µM (active). Still for that read-out and setting: the figure for `COc1ccc2cc(S(=O)(=O)N[C@H](CC(=O)N[C@H](Cc3ccc(CN4[C@H](C)CCC[C@@H]4C)cc3)C(=O)N(C)C(C)C)c3ccc4c(c3)OCO4)ccc2c1` is 36 µM (active); for `O=c1c(-c2ccc(O)cc2)coc2cc(O)cc(O)c12` it is 3.49 µM (active). Turning to `Cc1c(C(=O)O)c(O)cc2c1C(=O)c1c(O)c([C@@H]3O[C@H](CO)[C@@H](O)[C@H](O)[C@H]3O)c(O)c(O)c1C2=O`, the compound was called inactive.

As to `CSC(=O)c1cccc2nnsc12`, the outcome was inactive. Still for that read-out and setting: the entry for `CCCN(CCC)c1c([N+](=O)[O-])cc(C(F)(F)F)c(N)c1[N+](=O)[O-]` is “inactive”; for `C[C@]12CC[C@@H]3c4ccc(O)cc4CC[C@H]3[C@@H]1CCC2=O` it is “inactive”.

Consider `O=C(O)CC(O)C(=O)O` (stereo not given), for which the outcome was inactive. Same read-out and setting: the result for `CCCOC(=O)NCCCN(C)C` reads “inactive”. Regarding `O=c1ccc2ccccc2o1`, the AC50 was 6.56 µM (active).

For the compound `O=C(c1ccc(O)cc1O)c1ccc(O)cc1O`, the AC50 was 0.935 µM (active). The same measure, in the same setting: the result for `O=[N+]([O-])c1ccc(O)cc1` reads 19.2 µM (active).

`O=C(O)c1cccc(C(=O)O)c1`: the compound was called inactive.

For the origin of these results see PubChem BioAssay (EPA / NIEHS).
